# Data from the supplement of paper PMC8728848.
# This is one part of a sample in which the strongest signals are shown more often than they occur.
# B1: Fm1D (Escherichia coli) (protein)
# chain: FSCNVDGGSSIGAGTTSVYVNLDPVIQPGQNLVVDLSQHISCWNDYGGWYDTDHINLVQGSAFAGSLQSYKGSLYWNNVTYPFPLTTNTNVLDIGDKTPMPLPLKLYITPVGAAGGVVIKAGEVIARIHMYKIATLGSGNPRNFTWNIISNNSVVMPTHHHHHH
# Key:
# Test in all cases: glycan array binding signal (z-score within array); higher = stronger binding
# Details in all cases: glycan notation: IUPAC condensed, linker removed
# [1] = biological target: Fuc(a1-2)Gal(b1-3)GalNAc(b1-4)[Neu5Ac(a2-3)]Gal(b1-4)Glc
# In short: (§1)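 Glycan array data came from 3228 arrays in the Consortium for Functional Glycomics database, and only arrays with an available protein sequence were kept. Glycan names were put into IUPAC-condensed notation, and columns mapping to the same glycan were averaged. The binding signal is a within-array Z-score, averaged across arrays of one protein sequence run at different concentrations or buffers and across linkers. A negative Z-score can be read as non-binding.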
# [2] = biological target: Fuc(a1-2)Gal(b1-4)GlcNAc(b1-3)Gal(b1-4)GlcNAc(b1-3)Gal(b1-4)GlcNAc
# In short: as §1
# [3] = biological target: Fuc(a1-2)Gal(b1-4)[Fuc(a1-3)]GlcNAc(b1-3)[Neu5Ac(a2-6)Gal(b1-4)GlcNAc(b1-6)]Gal(b1-4)Glc
# In short: as §1
# Fuc(a1-2)Gal6S(b1-4)Glc = biological target: Fuc(a1-2)Gal6S(b1-4)Glc
# In short: as §1
# [4] = biological target: Fuc(a1-2)Gal6S(b1-4)Glc6S
# In short: as §1
# [5] = biological target: Fuc(a1-2)[Gal(a1-3)]Gal(b1-4)GlcNAc(b1-2)Man(a1-3)[Fuc(a1-2)[Gal(a1-3)]Gal(b1-4)GlcNAc(b1-2)Man(a1-6)]Man(b1-4)GlcNAc(b1-4)GlcNAc
# In short: as §1
# [6] = biological target: Fuc(a1-2)[Gal(a1-3)]Gal(b1-4)GlcNAc(b1-2)Man(a1-3)[Fuc(a1-2)[Gal(a1-3)]Gal(b1-4)GlcNAc(b1-2)Man(a1-6)]Man(b1-4)GlcNAc(b1-4)[Fuc(a1-6)]GlcNAc
# In short: as §1
# [7] = biological target: Fuc(a1-2)[GalNAc(a1-3)]Gal(b1-3)GlcNAc
# In short: as §1
# [8] = biological target: Fuc(a1-3)[Gal(b1-4)]GlcNAc(b1-6)GalNAc
# In short: as §1
# Gal(a1-3)Gal = biological target: Gal(a1-3)Gal
# In short: as §1
# [9] = biological target: Gal(a1-3)[Gal(a1-4)]Gal(b1-4)GlcNAc
# In short: as §1
# Gal(b1-3)GalNAc = biological target: Gal(b1-3)GalNAc
# In short: as §1
# [10] = biological target: Gal(b1-3)GlcNAc(b1-6)GalNAc
# In short: as §1
# [11] = biological target: Gal(b1-3)GlcNAc(b1-6)[Gal(b1-3)]GalNAc
# In short: as §1
# [12] = biological target: Gal(b1-3)[GlcNAc(b1-6)]GalNAc
# In short: as §1
# [13] = biological target: Gal(b1-3)[Neu5Ac(a2-6)]GalNAc
# In short: as §1
# [14] = biological target: Gal(b1-4)GlcNAc(b1-2)Man(a1-6)[Man(a1-3)]Man(b1-4)GlcNAc(b1-4)GlcNAc
# In short: as §1
# [15] = biological target: Gal(b1-4)GlcNAc(b1-2)[Gal(b1-4)GlcNAc(b1-4)]Man(a1-3)[GlcNAc(b1-4)][Gal(b1-4)GlcNAc(b1-2)Man(a1-6)]Man(b1-4)GlcNAc(b1-4)GlcNAc
# In short: as §1
# [16] = biological target: Gal(b1-4)GlcNAc(b1-2)[Gal(b1-4)GlcNAc(b1-6)]Man(a1-6)[GlcNAc(b1-4)][Gal(b1-4)GlcNAc(b1-2)Man(a1-3)]Man(b1-4)GlcNAc(b1-4)GlcNAc
# In short: as §1
# [17] = biological target: Gal(b1-4)GlcNAc(b1-3)Gal(b1-4)GlcNAc(b1-2)Man(a1-3)[Gal(b1-4)GlcNAc(b1-3)Gal(b1-4)GlcNAc(b1-2)Man(a1-6)]Man(b1-4)GlcNAc(b1-4)GlcNAc
# In short: as §1
# [18] = biological target: Gal(b1-4)GlcNAc(b1-3)Gal(b1-4)GlcNAc(b1-6)[Gal(b1-3)]GalNAc
# In short: as §1
# [19] = biological target: Gal(b1-4)GlcNAc(b1-6)[Gal(b1-3)]GalNAc
# In short: as §1
# Gal3S(b1-3)GlcNAc = biological target: Gal3S(b1-3)GlcNAc
# In short: as §1
# GlcA(b1-3)Gal = biological target: GlcA(b1-3)Gal
# In short: as §1
# [20] = biological target: GlcNAc(b1-2)[GlcNAc(b1-4)]Man(a1-3)[GlcNAc(b1-4)][GlcNAc(b1-2)[GlcNAc(b1-6)]Man(a1-6)]Man(b1-4)GlcNAc(b1-4)[Fuc(a1-6)]GlcNAc
# In short: as §1
# [21] = biological target: GlcNAc(b1-3)Gal(b1-4)GlcNAc(b1-6)[Gal(b1-3)]GalNAc
# In short: as §1
# [22] = biological target: GlcNAc(b1-6)Gal(b1-4)GlcNAc
# In short: as §1
# Kdn(a2-3)Gal(b1-3)GalNAc = biological target: Kdn(a2-3)Gal(b1-3)GalNAc
# In short: as §1
# [23] = biological target: Neu5Ac(a2-3)Gal(b1-3)GalNAc6S
# In short: as §1
# [24] = biological target: Neu5Ac(a2-3)Gal(b1-4)GlcNAc(b1-3)Gal(b1-4)GlcNAc(b1-6)[Gal(b1-3)]GalNAc
# In short: as §1
# [25] = biological target: Neu5Ac(a2-3)Gal(b1-4)GlcNAc(b1-6)[Gal(b1-3)]GalNAc
# In short: as §1
# [26] = biological target: Neu5Ac(a2-3)Gal(b1-4)[Fuc(a1-3)]GlcNAc(b1-3)Gal(b1-4)GlcNAc
# In short: as §1
# [27] = biological target: Neu5Ac(a2-6)Gal(b1-4)GlcNAc(b1-2)[Neu5Ac(a2-6)Gal(b1-4)GlcNAc(b1-4)]Man(a1-3)[GlcNAc(b1-4)][Neu5Ac(a2-6)Gal(b1-4)GlcNAc(b1-2)[Neu5Ac(a2-6)Gal(b1-4)GlcNAc(b1-6)]Man(a1-6)]Man(b1-4)GlcNAc(b1-4)GlcNAc
# In short: as §1
# [28] = biological target: Neu5Ac(a2-6)Gal(b1-4)GlcNAc(b1-3)Gal(b1-4)GlcNAc(b1-3)Gal(b1-4)GlcNAc
# In short: as §1
# [29] = biological target: Neu5Ac(a2-6)Gal(b1-4)GlcNAc(b1-3)Gal(b1-4)GlcNAc(b1-6)[Gal(b1-3)]GalNAc
# In short: as §1
# [30] = biological target: Neu5Ac(a2-6)Gal(b1-4)GlcNAc(b1-6)[Gal(b1-3)]GalNAc
# In short: as §1
# [31] = biological target: Neu5Ac(a2-6)GalNAc(b1-4)GlcNAc
# In short: as §1
# [32] = biological target: Neu5Ac(a2-8)Neu5Ac(a2-8)Neu5Ac(a2-3)[GalNAc(b1-4)]Gal(b1-4)Glc
# In short: as §1
# [33] = biological target: Neu5Gc(b2-6)Gal(b1-4)GlcNAc
# In short: as §1
binder,measurement,setting,value
B1,glycan array binding signal (z-score),[1],-0.146
same,glycan array binding signal (z-score),[2],-0.144
same,glycan array binding signal (z-score),[3],-0.143
same,glycan array binding signal (z-score),Fuc(a1-2)Gal6S(b1-4)Glc,-0.149
same,glycan array binding signal (z-score),[4],-0.14
same,glycan array binding signal (z-score),[5],-0.142
same,glycan array binding signal (z-score),[6],-0.143
same,glycan array binding signal (z-score),[7],-0.146
same,glycan array binding signal (z-score),[8],-0.139
same,glycan array binding signal (z-score),Gal(a1-3)Gal,-0.142
same,glycan array binding signal (z-score),[9],-0.125
same,glycan array binding signal (z-score),Gal(b1-3)GalNAc,2.2
same,glycan array binding signal (z-score),[10],-0.12
same,glycan array binding signal (z-score),[11],3.7
same,glycan array binding signal (z-score),[12],4.94
same,glycan array binding signal (z-score),[13],3.04
same,glycan array binding signal (z-score),[14],-0.144
same,glycan array binding signal (z-score),[15],-0.147
same,glycan array binding signal (z-score),[16],-0.151
same,glycan array binding signal (z-score),[17],-0.138
same,glycan array binding signal (z-score),[18],3.82
same,glycan array binding signal (z-score),[19],10.7
same,glycan array binding signal (z-score),Gal3S(b1-3)GlcNAc,-0.132
same,glycan array binding signal (z-score),GlcA(b1-3)Gal,-0.143
same,glycan array binding signal (z-score),[20],-0.144
same,glycan array binding signal (z-score),[21],4.57
same,glycan array binding signal (z-score),[22],-0.134
same,glycan array binding signal (z-score),Kdn(a2-3)Gal(b1-3)GalNAc,-0.14
same,glycan array binding signal (z-score),[23],-0.141
same,glycan array binding signal (z-score),[24],1.11
same,glycan array binding signal (z-score),[25],5.29
same,glycan array binding signal (z-score),[26],-0.14
same,glycan array binding signal (z-score),[27],-0.142
same,glycan array binding signal (z-score),[28],-0.146
same,glycan array binding signal (z-score),[29],11.5
same,glycan array binding signal (z-score),[30],3.09
same,glycan array binding signal (z-score),[31],-0.144
same,glycan array binding signal (z-score),[32],-0.152
same,glycan array binding signal (z-score),[33],-0.143
